Compound activity (PubChem BioAssay)
Compounds with a hit are over-represented: about 10% of the library has one in this group of screens.
GLS inhibitor: qHTS for Inhibitors of Glutaminase (GLS); Glutaminase kidney isoform, mitochondrial (Homo sapiens), O94925; GLS enzymatic activity, qHTS titration; Potency, µM (titrated, usually from 45.5 µM), hits mostly inhibitors; actives 0.21% (n = 410,000)
Target sequence (O94925 whole entry, looked up, canonical isoform): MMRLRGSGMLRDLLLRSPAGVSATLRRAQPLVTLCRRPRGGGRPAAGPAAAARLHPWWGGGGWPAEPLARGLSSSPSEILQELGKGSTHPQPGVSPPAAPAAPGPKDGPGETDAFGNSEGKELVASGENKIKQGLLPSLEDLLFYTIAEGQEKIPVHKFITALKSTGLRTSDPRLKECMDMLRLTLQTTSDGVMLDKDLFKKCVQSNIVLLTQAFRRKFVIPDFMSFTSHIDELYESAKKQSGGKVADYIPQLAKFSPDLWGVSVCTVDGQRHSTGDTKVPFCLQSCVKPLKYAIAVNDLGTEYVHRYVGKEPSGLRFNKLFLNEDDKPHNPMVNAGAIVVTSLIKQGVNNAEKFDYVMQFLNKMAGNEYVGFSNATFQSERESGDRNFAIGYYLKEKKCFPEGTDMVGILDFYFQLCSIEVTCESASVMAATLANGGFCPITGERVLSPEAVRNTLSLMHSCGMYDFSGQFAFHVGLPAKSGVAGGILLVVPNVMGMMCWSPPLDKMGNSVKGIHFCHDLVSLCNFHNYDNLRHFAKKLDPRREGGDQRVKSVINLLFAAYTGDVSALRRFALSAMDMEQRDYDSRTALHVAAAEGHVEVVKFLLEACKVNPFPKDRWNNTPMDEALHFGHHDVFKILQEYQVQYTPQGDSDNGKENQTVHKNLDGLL
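Two-point fluorescence kinetic (t0, 30 min RT) for hKGA; glutamate detected via glutamate oxidase–HRP–Amplex Red. Substrate: 1 mM L-glutamine solution; buffer 45 mM KH2PO4, pH 8.2.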
JMJD2A Tudor inh: qHTS Assay for Inhibitors of JMJD2A-Tudor Domain | AlphaScreen JMJD2A-Tudor / H3K4me3 peptide binding | Potency, µM (series often up to 114 µM), usual class: inhibitors | actives 4.4% (n = 390,000); also: nearly all actives have a fitted effect of over 50% in size
HP1b chromo inh: HTS for Inhibitors of HP1-beta Chromodomain Interactions with Methylated Histone Tails; Potency, µM (top dose mostly 114 µM), usual class: inhibitors; Chromobox protein homolog 1 (Homo sapiens), P83916; AlphaScreen HP1-beta / biotin-H3K9me3 peptide binding; actives 0.56% (n = 390,000); also: nearly all actives have a fitted effect of over 70% in size
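AlphaScreen: HP1-beta (50 nM) preformed 30 min with biotin-H3(1-18)K9me3 peptide (50 nM) in PBS pH 7.4, 0.01% Tween-20. Compound added for 30 min at RT, then streptavidin donor/nickel chelate acceptor beads (10 ug/mL) for 30 min.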
BAZ2B inh: qHTS Assay for Inhibitors of BAZ2B; actives 4.4% (n = 360,000); Bromodomain adjacent to zinc finger domain protein 2B (Homo sapiens), Q9UIF8; Potency, µM (doses to about 114 µM), actives largely listed as inhibitors; AID 504333, 2011; AlphaScreen BAZ2B-H3K14Ac peptide displacement; also: nearly all actives have a fitted effect of over 60% in size
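Complex of BAZ2B and biotin-H3K14Ac (50 nM apiece) forms over 30 min at RT, then faces library compounds up to 110 uM for another 30 min; AlphaScreen beads added, 20 min dark incubation, luminescence read.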
G9a inh: qHTS Assay for Inhibitors of Histone Lysine Methyltransferase G9a | actives 8.8% (n = 350,000) | AID 504332, 2011 | Potency, µM (titrated, usually from 102 µM), actives largely listed as inhibitors | G9a H3K9 monomethylation, AlphaScreen, 2 h | Histone-lysine N-methyltransferase EHMT2 (Homo sapiens), Q96KQ7; also: nearly all actives have a fitted effect of over 75% in size
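AlphaScreen read-out: biotin-H3K9 peptide (500 nM) methylation by 20 nM enzyme with 20 uM SAM, 2 h at room temperature after 15 min compound preincubation; anti-monomethyl H3K9 antibody plus donor/acceptor beads, 10 min dark.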
A number is an active result; n = inactive; u = inconclusive; x = not tested or not shown; ! = not active in a repeat; [ ] = dose if it differs, or a comment. Calls follow the shape of the dose curve; as a rule, active = well fitted curve in the direction sought with a large enough effect; inconclusive = small, poorly fitted or top-dose-only effect, or another doubt; inactive = no such curve, though single readings can be large; an effect the other way counts as inactive or inconclusive.

SMILES | GLS inhibitor | JMJD2A Tudor inh | HP1b chromo inh | BAZ2B inh | G9a inh
CCOCc1cc(=O)[nH]c(SC)n1 | n | n | n | n | n
Cn1c(=O)[nH]c(=O)c2c1[nH]c(=S)n2Cc1ccc(Cl)cc1 | u | 3.16µM | 14.1µM | 22.4µM | 0.891µM
O=[N+]([O-])c1cc2oc3c(c2c(C=NCc2ccccc2)c1O)CCCC3 | u | 71µM | u | n | n
CCOC(=O)c1cc(C#N)c(SCC(N)=O)[nH]c1=O | n | n | n | n | 12.6µM
Oc1ccc(/C=N/Nc2ncc(Br)cn2)c(O)c1 | n | u | n | 14µM | n
O=C(CCN1C(=O)/C(=C\c2ccccc2)SC1=S)Nc1ccc(C(=O)O)cc1 | n | u | n | 56.2µM | u
COc1ccc(N2CCN(C(=O)CSc3nc4nc(C)cc(C)n4n3)CC2)cc1 | n | n | n | n | u
COc1ccc(-n2cnc(=S)[nH]c2=S)cc1 | n | n | u | x | x
COc1ccc(NC(=O)/C(C#N)=C\c2ccc(-c3cc(C(=O)O)ccc3C)o2)cc1 | u | u | n | 56µM | 25µM
C=CCn1c(=O)c(C(=O)NCCNCC)c(O)c2ccccc21 | n | n | n | u | u
N#Cc1nc(-c2ccco2)oc1N1CCN(C(c2ccccc2)c2ccccc2)CC1 | n | n | u | u | u
Cc1ccn2c(Nc3c(C)cccc3C)c(-c3ccsc3)nc2c1 | n | u | n | n | 10µM
O=C(Cc1ccc(Br)cc1)Nc1ncc([N+](=O)[O-])s1 | n | n | n | 50µM | 28µM
CCOC1=C2[C@@H](CN(S(=O)(=O)c3ccc(C)cc3)[C@H]2c2cccc3ccccc23)[C@H]2C(=O)N(C3CCCCC3)C(=O)[C@H]2C1 | n | x | x | x | x
Cc1cc(C)c(S(=O)(=O)/N=C2/C=C(Sc3ncn[nH]3)C(=O)c3ccccc32)cc1C | n | u | u | 44.7µM | 1.41µM
COCCn1c(=S)[nH]c2cc(C(=O)NCC3CCCO3)ccc2c1=O (stereo not given) | n | 18µM | n | u | u
COc1cccc(C2C(C(=O)c3cc4cccc(OC)c4o3)=C(O)C(=O)N2c2cc(C)on2)c1OC (stereo not given) | n | u | n | n | n[12.7 µM]
O=C(COc1ccccc1Cl)Nc1nnc(S(=O)(=O)N2CCCCCC2)s1 | n | n | n | n | 56.2µM!
CC12CCC(C(=O)NCc3ccccn3)(OC1=O)C2(C)C (stereo not given) | n | u | n | 79µM | u
N#C/C(=N\O)c1nc2ccccc2[nH]1 | n | 56.2µM | n | u | n
O=C(CCCCn1c(=O)c2ccccc2n(CC(=O)Nc2ccc(F)cc2F)c1=O)NCCc1ccccc1 | n | n | n | n | n
COc1ccc(-c2noc(CC(=O)N(C)c3cccc(C)c3)n2)cc1 | n | n | n | n | n
CCCCC1C(=O)N(c2ccccc2)N(c2ccc(O)cc2)C1=O (stereo not given) | n | 56µM | u | n | 3.5µM!
COc1ccc(CNC(=O)Cc2c(C(=O)O)c(C)cn2C)cc1 | n | n | n | n | n
Cc1ccc(NC(=O)CN(C)C(=O)CSc2nncn2C)cc1 | n | n | n | n | n
SMILES | GLS inhibitor | JMJD2A Tudor inh | HP1b chromo inh | BAZ2B inh | G9a inh
Cc1[nH]c(=O)[nH]c(=O)c1S(=O)(=O)Nc1cccc([N+](=O)[O-])c1C | n | n | n | n | n
COc1ccc(NC(=O)C2CCN(S(=O)(=O)c3cccc4nonc34)CC2)cc1 | n | n | n | n | 45µM
CN(C)CC(C)(C)CNC(=S)Nc1ccc(S(=O)(=O)N2CCOCC2)cc1 | n | n | n | n | n
COc1ccccc1N1CCN(Cc2ccco2)CC1 | n | 3.2µM | n | u | u
COc1ccc(CCNC(=O)COC(=O)c2cc(S(=O)(=O)N3CCOCC3)ccc2C)cc1OC | n | n | n | x | x
CCS(=O)(=O)c1nc(S(=O)(=O)c2ccc(Cl)cc2)c(N2CCc3ccccc3C2)s1 | n | n | n | n | 8.91µM
CC(C)(C)NCCOc1ccc(Br)cc1 | n | 3.5µM | n | u | 18µM
CC(=O)OCC(=O)[C@]1(O)C(OC(C)=O)CC2C3CCC4=CC(=O)C=C[C@@]4(C)[C@]3(F)C(O)C[C@]21C (stereo not given in full) | x | x | x | x | n[2.33 µM]
COc1ccc(C2Nc3ccccc3C(=O)N2c2ccccc2F)cc1COc1ccc(NC(C)=O)cc1 (stereo not given) | x | n | n | x | x
CC(=O)Nc1ccc(-c2nnc3n(Cc4ccc(C)cc4)c(=O)c4ccccc4n23)cc1 | n | n | n | n | n
CC1CCN(C(=O)C2COc3ccccc3C2)CC1 (stereo not given) | n | n | n | n | n
O=C(/C=C/c1ccco1)Nc1nc(-c2ccc(F)c(F)c2)cs1 | n | n | n | n | x
CC(C)OCCCn1c(-c2ccc(Br)cc2)c[nH]c1=S | n | u | n | u | 3.5µM
COc1cc(OC)c(OC)cc1CCC(C)NCCC(c1ccccc1)c1ccccc1 (stereo not given) | n | 45µM | u | 13µM | n[2.33 µM]
Cc1cccc(OCC(=O)NNC(=O)c2ccc3nc[nH]c3c2)c1 | n | n | n | n | n[12.7 µM]
CCOC(=O)C1(Cc2cccc(OC)c2)CCN(Cc2cnc(C)s2)CC1 | n | n | n | n | x
COCCN1C(=O)C(=O)/C(=C(/O)c2ccc(S(=O)(=O)N3CCOCC3)cc2)C1c1ccc(O)cc1 (stereo not given) | n | n | n | u | 70.8µM
CCC(C)Nc1nc(-c2c[nH]c3ccccc23)cs1 (stereo not given) | u | 35µM | u | 25µM | 11µM
CC(/C=N/N1C(=O)CSC1=S)=C\c1ccccc1 | u | n | n | u | u
CCOC(=O)c1nc(C)[nH]c1C(=O)OCC | n | 18µM | n | 79µM | u
CCn1c(C)cc(/C=C2\NC(=O)N(Cc3ccc(Cl)cc3)C2=O)c1C | n | n | n | n | n
CCN(CC)c1ccc(/C=N/NC(=O)CNC(=O)C2COc3ccccc3O2)c(O)c1 (stereo not given) | u | 50.1µM | n | n | 17.8µM
COc1ccc(CCNC(=O)CSc2ccccn2)cc1OC | n | n | n | u | 11µM
CC(=O)Nc1cccc(NC(=O)c2c(-c3ccccc3)c(-c3ccccc3)nn(C)c2=O)c1 | n | n | n | n | n
Cc1oc2cc([N+](=O)[O-])c(O)c([N+](=O)[O-])c2c1C(=O)c1ccc(Cl)cc1 | n | 50.1µM | u | 31.6µM | x
SMILES | GLS inhibitor | JMJD2A Tudor inh | HP1b chromo inh | BAZ2B inh | G9a inh
O=C(Nc1ccc(Cl)cc1)C1C2C=CC3(O2)C1C(=O)N(CCCN1CCCCC1)C3C(=O)NC1CCCCC1 (stereo not given) | n | n | n | n | 50.1µM
CSc1ccc(/C=N/Nc2ccc(Cl)c(C(=O)O)c2)cc1 | n | n | n | n | 10µM
O=C(COC(=O)c1cc(Br)ccc1O)NNC(=O)c1ccc(Cl)cc1 | n | n | n | n | 45µM
CCOc1cc(N2CCOCC2)c(OCC)cc1NC(=O)CCS(=O)(=O)c1ccc(Cl)cc1 | n | n | n | x | 22µM
COc1ccc2oc(=N)c(C(=O)NCc3ccccc3)cc2c1 | n | n | n | n | 35.5µM
CCn1c(N)c(C(N)=O)sc1=S | n | n | n | n | u
Cc1ccc(C(=O)N[C@@H](Cc2ccccc2)C(=O)N2CCC3(CC2)NCCc2[nH]cnc23)cc1C | n | n | n | n | 79µM
CCC(c1nnnn1Cc1ccco1)N(CCc1ccccc1)Cc1cc2cc(C)ccc2[nH]c1=O (stereo not given) | n | n | n | n | 39.8µM
COc1cc(NC(=O)CNC(c2ccccc2)c2ccccc2)cc(OC)c1OC | n | n | n | n | n
